Compound activity as filed in PubChem.
HCMV inh: inhibitors of human cytomegalovirus. activity change, negative = inhibition, % at 57.5 µM. HFF cells, HCMV-luciferase reporter, 72 h; active compounds read low. hit rate 4.5% among 410,000. AID 1259415; in the data active = activity change below about -60%; inconclusive = no clear call, values can overlap the other calls; inactive = above about -39%
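Luciferase read-out from HCMV-luciferase-infected HFFs (MOI 1 PFU/cell) 72 h post infection at 37C; compounds added after 16 h cell attachment; activity normalized between buffer-only basal and Salinomycin (10uM) inhibitor controls.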
HCV inhibitor: blocks hepatitis C virus | Huh7.5.1 HCVcc-Cre infection, luciferase reporter, 44 h | Potency, µM (doses to about 41.8 µM), actives largely listed as inhibitors | hit rate 3.4% among 340,000 | AID 651820; active = well fitted inhibition curve with a large enough effect; inconclusive = small, poorly fitted or top-dose-only effect, or another doubt; inactive = no such curve, though single readings can be large or run the other way
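Infectious HCV cell culture screen: compound-treated cells (1,000/well, pre-plated 4 h) are infected with HCVcc-Cre at roughly 0.5 moi and grown 44 h. Infection is quantified by luciferase signal after 15 min substrate incubation at room temperature.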
VACV Venus inh: inhibitors of vaccinia virus (Venus reporter); Vaccinia virus Venus reporter expression, fluorescence; Potency, µM (titrated, usually from 36.5 µM), usual class: inhibitors; hit rate 0.46% among 330,000; AID 720580; calls by dose curve; tested in A549 cells; also: nearly all actives have a fitted effect of over 30% in size
LASV entry inh: blocks Lassa virus binding to or entry into cells. hit rate 1.2% among 300,000. Potency, µM (titrated, usually from 37.9 µM), most hits filed as inhibitors. AID 540256. Lassa virus pseudotype entry inhibition, cell reporter; calls by dose curve; tested in HEK293 cells; also: nearly all actives have a fitted effect of over 50% in size
Vaccinia mCherry: vaccinia inhibition (mCherry reporter); Vaccinia virus mCherry reporter infection, fluorescence; Potency, µM (series often up to 36.5 µM), usual class: inhibitors; hit rate 0.63% among 310,000; AID 720579; calls by dose curve; tested in A549 cells; also: nearly all actives have a fitted effect of over 35% in size
Marburg entry inh: Marburg virus entry inhibition | Marburg virus pseudotyped entry inhibition, cell reporter | Potency, µM (doses to about 37.8 µM), most hits filed as inhibitors | hit rate 1.8% among 300,000 | AID 540276; calls by dose curve; tested in HEK293 cells
Large screens that a line does not name were inactive. In the library only some 7.8% were active in any assay of this set; here they are far more common.

O=[N+]([O-])c1cccc(-c2csc(Nc3ccccc3)n2)c1	HCV inhibitor 1.58µM, VACV Venus inh inconclusive, LASV entry inh inconclusive, Vaccinia mCherry inconclusive, Marburg entry inh inconclusive
CCOc1cc(/C=C\c2[nH]c(=O)[nH]c(=O)c2[N+](=O)[O-])ccc1OC(C)CC (stereo not given)	HCMV inh -96.7 (no result: VACV Venus inh, Vaccinia mCherry)
CSc1ccc(Cn2c(C)c(C(=O)NCc3cccc(C)c3)sc2=O)cc1	HCMV inh -66.9 (no result: HCV inhibitor, LASV entry inh, Marburg entry inh)
CCOc1ccc(Nc2nc(N)c3ccccc3n2)cc1	VACV Venus inh inconclusive, LASV entry inh inconclusive, Vaccinia mCherry inconclusive, Marburg entry inh 4.47µM
CC(=O)Nc1ccc(/C=C/c2nc(-c3ccccc3O)n(-c3ccccc3)n2)cc1	LASV entry inh inconclusive (no result: HCV inhibitor)
Cc1ccc(C#N)c(SCc2cc3c(cc2Cl)OCO3)n1	none (no result: VACV Venus inh, Vaccinia mCherry)
Fc1ccccc1N1CCN(c2nnc(C(F)(F)F)c3nnn(Cc4ccccc4)c23)CC1	none (no result: HCV inhibitor)
Nc1c(C(=O)c2ccccc2)sc(Nc2ccc(Cl)c(Cl)c2)c1C(=O)Nc1ccccc1	HCMV inh -107.0, VACV Venus inh inconclusive, LASV entry inh inconclusive, Vaccinia mCherry inconclusive (no result: HCV inhibitor, Marburg entry inh)
O=C(O)CSc1ncnc2sc3c(c12)CCCC3	none
CC(=O)Nc1c(C)nn(-c2ccccc2)c1N1CCC(C(=O)Nc2ccc(Cl)cc2C)CC1	none (no result: HCV inhibitor, Marburg entry inh)
O=C(Cn1c(SCCOc2ccccc2Cl)nc2ccccc21)N1CCOCC1	none (no result: HCV inhibitor)
COc1ccc2c3c(n(C)c2c1)[C@@H](CO)N(C(=O)Cc1ccccn1)CC31CCN(C)CC1	none (no result: HCV inhibitor, VACV Venus inh, LASV entry inh, Vaccinia mCherry, Marburg entry inh)
Cc1ccc(NC(=O)CCCCCN2C(=O)[C@@H]3Cc4ccccc4CN3C2=O)c(Cl)c1	HCV inhibitor 12.6µM (no result: VACV Venus inh, LASV entry inh, Vaccinia mCherry, Marburg entry inh)
Cc1ccc(C(C)C)c2c1C(c1ccc3c(c1)OCO3)CC(=O)O2 (stereo not given)	HCV inhibitor 12.6µM, Vaccinia mCherry inconclusive (no result: LASV entry inh, Marburg entry inh)
COc1ccc(S(=O)(=O)NCC(c2ccco2)N2CCN(c3ccccc3)CC2)cc1OC (stereo not given)	none (no result: HCV inhibitor, Marburg entry inh)
COc1ccc(Cl)cc1Cn1c(C)c(C(=O)NCc2ccc3c(c2)OCCO3)sc1=O	HCMV inh -71.9 (no result: HCV inhibitor, LASV entry inh, Marburg entry inh)
Cc1ccc(C#N)c(SCc2nnc(-c3ccc(Cl)cc3)o2)n1	HCMV inh -91.1, LASV entry inh inconclusive, Marburg entry inh 2.06µM
N#C/C(=C\c1ccco1)C(=O)NCc1ccccc1	none (no result: HCMV inh, VACV Venus inh, LASV entry inh, Vaccinia mCherry, Marburg entry inh)
Cc1cc(C(C)(C)C)oc1C(=O)N1CCN(C(=O)c2oc(C(C)(C)C)cc2C)CC1	HCMV inh -66.5 (no result: VACV Venus inh, LASV entry inh, Vaccinia mCherry)
Cc1c(C(=O)NCc2ccc(C(F)(F)F)cc2)sc(=O)n1Cc1ccc(S(=O)(=O)N(C)C)cc1	HCMV inh -72.7 (no result: HCV inhibitor, LASV entry inh, Marburg entry inh)
Cc1ccc(Nc2sc(C(=O)c3ccccc3)c(N)c2C(=O)Nc2ccc(Cl)cc2)cc1	HCMV inh -103.1, VACV Venus inh inconclusive, Vaccinia mCherry inconclusive (no result: HCV inhibitor, Marburg entry inh)
CC(=O)Nc1ccc(Nc2nc(C)c([N+](=O)[O-])c(Nc3ccccc3)n2)cc1	HCV inhibitor inconclusive, VACV Venus inh inconclusive, LASV entry inh inconclusive, Marburg entry inh inconclusive
C=Cc1ccc(Cn2c(C)c(C(=O)NCc3cccc(C)c3)sc2=O)cc1	HCMV inh -65.0 (no result: HCV inhibitor, LASV entry inh, Marburg entry inh)
O=C(Nc1ncc([N+](=O)[O-])s1)c1cccc([N+](=O)[O-])c1	HCMV inh -99.3, HCV inhibitor inconclusive, VACV Venus inh inconclusive, Vaccinia mCherry inconclusive (no result: LASV entry inh, Marburg entry inh)
COc1ccc(N(C(=O)c2snc(C(N)=O)c2N)C(C(=O)NC2CCCC2)c2ccc3ncccc3c2)cc1 (stereo not given)	HCMV inh -89.2, HCV inhibitor inconclusive, LASV entry inh inconclusive, Marburg entry inh inconclusive
CC(/C=N/n1c(-c2ccc(Cl)cc2)n[nH]c1=S)=C\c1ccco1	none
Cc1cc(C)c(C#N)c(SCc2cn3c(C)cccc3n2)n1	HCMV inh -63.1, HCV inhibitor inconclusive
O=C(NC1CCCCC1)c1ccc2c(c1)OCO2	Marburg entry inh inconclusive
CC(C)Cc1nn2c(=O)cc(COC(=O)c3cccc(NC(=O)CCc4ccccc4)c3)nc2s1	none (no result: HCV inhibitor, Marburg entry inh)
CCC1CN(C(=O)N2CCC(C(=O)N3CCN(c4ccccc4)CC3)CC2)c2ccccc2O1 (stereo not given)	none (no result: HCV inhibitor, Marburg entry inh)
CCC(=O)NC(Nc1sc2c(c1C(=O)OC)CCN(C)C2)(C(F)(F)F)C(F)(F)F	HCMV inh -101.2 (no result: VACV Venus inh, Vaccinia mCherry)
N=c1oc2c3c4c(cc2cc1C(=O)Nc1ccccc1)CCCN4CCC3	HCV inhibitor 7.94µM, LASV entry inh inconclusive (no result: HCMV inh)
CCCNc1ncnc2c1c(-c1ccccc1)cn2-c1ccccc1	none (no result: HCV inhibitor, Marburg entry inh)
Cc1c(C(=O)NCc2ccccc2C(F)(F)F)sc(=O)n1Cc1ccccc1C#N	HCMV inh -62.3 (no result: HCV inhibitor, LASV entry inh, Marburg entry inh)
C[N+]1=CC2=c3c1c(O)c1c(c3=NCC2)C2(C=C(Br)C(=O)C(Br)=C2)CCN1	HCMV inh -102.1 (no result: HCV inhibitor, VACV Venus inh, LASV entry inh, Vaccinia mCherry, Marburg entry inh)
CC(=O)Nc1ccc(Nc2nc(C)c([N+](=O)[O-])c(N(C)c3ccccc3)n2)cc1	HCMV inh inconclusive, HCV inhibitor 17.8µM, LASV entry inh inconclusive
COCCNC(=O)C(c1ccc(C)o1)N(C(=O)c1snc(C(N)=O)c1N)c1ccc(C)c(C)c1 (stereo not given)	HCMV inh -65.2
COc1ccc(N2CCN(C(CNS(=O)(=O)c3ccc(OC)c(C)c3)c3ccco3)CC2)cc1 (stereo not given)	LASV entry inh 5.62µM (no result: HCV inhibitor, Marburg entry inh)
COc1ccc2cc(CN(C(=O)c3cc(C)nn3C)C3CC3)c(-c3ccc(Cl)cc3)nc2c1	none (no result: HCMV inh, HCV inhibitor, LASV entry inh, Marburg entry inh)
O=[N+]([O-])c1cccc(S(=O)(=O)N2CCN(c3nc(-c4cccs4)nc4ccccc34)CC2)c1	none (no result: HCMV inh, HCV inhibitor, LASV entry inh, Marburg entry inh)
